Data as given in the supplement of paper PMC4466140.

B1: unnamed (peptide)
chain: SHRLWLYAAPKRPKT

The binders below were run against ScBbc1 (assay: SPOT peptide array binding signal intensity (averaged, normalized) (arbitrary units (background-subtracted, floor 0; scale differs between SH3 domains)); higher = stronger binding of the SH3 domain to the peptide).
Summary of the method: (§1)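 Binding signal refers to normalized, background-subtracted spot intensity averaged over replicates, expressed in arbitrary units that differ between domains. GST-fused SH3 domains from four yeast species were incubated at 10 μg/ml overnight at 4°C on cellulose membranes of synthetic 15-mer peptides with cysteines replaced by serines. Bound protein was detected with anti-GST antibody, an HRP anti-mouse secondary and luminol, and quantified with Genespotter.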

Binder	SPOT peptide array binding signal intensity
B1	7.75

The binders below were run against ScBem1-D1 in the same assay as above.
Summary of the method: as §1

Binder	SPOT peptide array binding signal intensity
B1	19

The binders below were run against ScBzz1-D1 in the same assay as above.
Summary of the method: as §1

Binder	SPOT peptide array binding signal intensity
B1	42

The binders below were run against ScBzz1-D2 in the same assay as above.
Summary of the method: as §1

Binder	SPOT peptide array binding signal intensity
B1	71

Each binder was assayed against ScCyk3 in the same assay as above.
Summary of the method: as §1

Binder	SPOT peptide array binding signal intensity
B1	20

What follows are binders tested against ScFus1 in the same assay as above.
Summary of the method: as §1

Binder	SPOT peptide array binding signal intensity
B1	260

The binders below were run against ScHof1 in the same assay as above.
Summary of the method: as §1

Binder	SPOT peptide array binding signal intensity
B1	3.25

Each binder was assayed against ScHse1 in the same assay as above.
Summary of the method: as §1

Binder	SPOT peptide array binding signal intensity
B1	404

Each binder was assayed against ScLsb1 in the same assay as above.
Summary of the method: as §1

Binder	SPOT peptide array binding signal intensity
B1	0.5

These binders were tested against ScLsb2 in the same assay as above.
Summary of the method: as §1

Binder	SPOT peptide array binding signal intensity
B1	3

The binders below were run against ScLsb3 in the same assay as above.
Summary of the method: as §1

Binder	SPOT peptide array binding signal intensity
B1	64

The binders below were run against ScLsb4 in the same assay as above.
Summary of the method: as §1

Binder	SPOT peptide array binding signal intensity
B1	≤ 0

What follows are binders tested against ScMyo3 in the same assay as above.
Summary of the method: as §1

Binder	SPOT peptide array binding signal intensity
B1	10

The binders below were run against ScMyo5 in the same assay as above.
Summary of the method: as §1

Binder	SPOT peptide array binding signal intensity
B1	18.5

What follows are binders tested against ScNbp2 in the same assay as above.
Summary of the method: as §1

Binder	SPOT peptide array binding signal intensity
B1	30

These binders were tested against ScPex13 in the same assay as above.
Summary of the method: as §1

Binder	SPOT peptide array binding signal intensity
B1	8.75

The binders below were run against ScRvs167 in the same assay as above.
Summary of the method: as §1

Binder	SPOT peptide array binding signal intensity
B1	18.3

What follows are binders tested against ScSho1 in the same assay as above.
Summary of the method: as §1

Binder	SPOT peptide array binding signal intensity
B1	309

These binders were tested against ScSla1-D1-D2 in the same assay as above.
Summary of the method: as §1

Binder	SPOT peptide array binding signal intensity
B1	32

These binders were tested against ScSla1-D3 in the same assay as above.
Summary of the method: as §1

Binder	SPOT peptide array binding signal intensity
B1	5

What follows are binders tested against SpAbp1-D1 in the same assay as above.
Summary of the method: as §1

Binder	SPOT peptide array binding signal intensity
B1	45

What follows are binders tested against SpBbc1 in the same assay as above.
Summary of the method: as §1

Binder	SPOT peptide array binding signal intensity
B1	5

What follows are binders tested against SpBzz1-D1 in the same assay as above.
Summary of the method: as §1

Binder	SPOT peptide array binding signal intensity
B1	171

What follows are binders tested against SpBzz1-D2 in the same assay as above.
Summary of the method: as §1

Binder	SPOT peptide array binding signal intensity
B1	0.5

Each binder was assayed against SpCyk3 in the same assay as above.
Summary of the method: as §1

Binder	SPOT peptide array binding signal intensity
B1	3

The binders below were run against SpHof1 in the same assay as above.
Summary of the method: as §1

Binder	SPOT peptide array binding signal intensity
B1	84

These binders were tested against SpHof1-2 in the same assay as above.
Summary of the method: as §1

Binder	SPOT peptide array binding signal intensity
B1	24.5

Each binder was assayed against SpHof1-3 in the same assay as above.
Summary of the method: as §1

Binder	SPOT peptide array binding signal intensity
B1	216

The binders below were run against SpHse1 in the same assay as above.
Summary of the method: as §1

Binder	SPOT peptide array binding signal intensity
B1	157

Each binder was assayed against SpLsb1 in the same assay as above.
Summary of the method: as §1

Binder	SPOT peptide array binding signal intensity
B1	35.5

Each binder was assayed against SpLsb4 in the same assay as above.
Summary of the method: as §1

Binder	SPOT peptide array binding signal intensity
B1	38.5

What follows are binders tested against SpMyo1 in the same assay as above.
Summary of the method: as §1

Binder	SPOT peptide array binding signal intensity
B1	7.5

Each binder was assayed against SpNbp2 in the same assay as above.
Summary of the method: as §1

Binder	SPOT peptide array binding signal intensity
B1	30

Each binder was assayed against SpPex13 in the same assay as above.
Summary of the method: as §1

Binder	SPOT peptide array binding signal intensity
B1	23

Each binder was assayed against SpRvs167 in the same assay as above.
Summary of the method: as §1

Binder	SPOT peptide array binding signal intensity
B1	7.33

These binders were tested against SpSla1-D1-D2 in the same assay as above.
Summary of the method: as §1

Binder	SPOT peptide array binding signal intensity
B1	3

The binders below were run against SpSla1-D3 in the same assay as above.
Summary of the method: as §1

Binder	SPOT peptide array binding signal intensity
B1	15
